Screening results: PubChem BioAssay, National Center for Advancing Translational Sciences (NCATS)
A selection: hits, their analogues and other compounds. The true share with any hit is near 19%.
Pf growth 48h = P. falciparum growth inhibition at 48 hours (one generation). actives 5.9% (n = 310,000). P. falciparum luciferase growth in erythrocytes, 48 h. Potency, µM (highest dose often 28.7 µM), without a hit: top-dose activity change, negative = inhibition, usual class: inhibitors; also: potency is read from the fitted curve at half-maximal effect; % is scaled to controls: 0 for no effect and ±100 for the full control effect
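Luciferase-expressing P. falciparum in infected erythrocytes (2% hematocrit, 0.1% parasitemia final) in RPMI 1640/0.5% Albumax were exposed to compound for 48 hours at 37 C, 5% CO2; growth read as luminescence.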
Pf growth 96h = P. falciparum growth inhibition at 96 hour, primary screen for plastid delayed-death inhibitors; P. falciparum luciferase reporter growth, 96 h; Potency, µM (top dose mostly 28.7 µM), inactives show at the highest dose activity change, negative = inhibition, actives largely listed as inhibitors; actives 6.9% (n = 320,000); AID 504834; also: potency is read from the fitted curve at half-maximal effect; % is scaled to controls: 0 for no effect and ±100 for the full control effect
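Readout is luminescence from an integrated firefly luciferase in P. falciparum. Red cells, 2% hematocrit and 0.05% parasitemia final, were cultured with compound through two parasite generations (96 hours) at 37 C, 5% CO2.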
Lassa entry inh = inhibitors of Lassa virus binding or cell entry; Potency, µM (top dose mostly 37.9 µM), for inactives: top-dose activity change, negative = inhibition, actives largely listed as inhibitors; actives 1.2% (n = 300,000); Lassa virus pseudotype entry inhibition, cell reporter; calls by dose curve; tested in HEK293 cells; also: potency is read from the fitted curve at half-maximal effect; % is scaled to controls: 0 for no effect and ±100 for the full control effect; nearly all actives have a fitted effect of over 50% in size
Shiga inhibitor = inhibitors of Shiga toxin in Vero cells; Vero cells, Shiga toxin protein synthesis inhibition reporter; inhibition, % at 38.7 µM; actives 9.2% (n = 290,000); AID 2315; in the data active = inhibition mostly above about 28%, no sharp cut-off; inactive = mostly below about 43%; also: 0% is about no effect
Marburg entry inh = blocks Marburg virus binding to or entry into cells. Marburg virus pseudotyped entry inhibition, cell reporter. Potency, µM (highest dose often 37.8 µM), without a hit: at the highest dose activity change, negative = inhibition, actives largely listed as inhibitors. actives 1.8% (n = 300,000). AID 540276; calls by dose curve; tested in HEK293 cells; also: potency is read from the fitted curve at half-maximal effect; % is scaled to controls: 0 for no effect and ±100 for the full control effect
CHX counter = counter-screen for Shiga toxin inhibitors: cycloheximide protein synthesis inhibition; actives 12% (n = 300,000); AID 2314; max response, %; cell reporter, cycloheximide protein synthesis inhibition counterscreen; in the data active = max response mostly above about 13%, no sharp cut-off; inactive = mostly below about 14%; also: read at 38.3 µM for the half of the compounds with a filed dose; 0% is about no effect
* hit, by the source's call; i = inactive; ? = inconclusive; · = no result shown; [ ] = remark or other dose. Unless noted, calls follow the shape of the dose curve; as a rule, active = well fitted inhibition curve with a large enough effect; inconclusive = small, poorly fitted or top-dose-only effect, or another doubt; inactive = no such curve, though single readings can be large or run the other way.

SMILES	Pf growth 48h	Pf growth 96h	Lassa entry inh	Shiga inhibitor	Marburg entry inh	CHX counter
CCOC(=O)c1c(C)[nH]c(C(=O)C(C)Sc2ccc(Cl)cc2)c1C (stereo not given)	-10%	83%	?	107	?	19*
O=c1c2ccccc2nnn1-c1ccc(Br)cc1	127%	147%	·	97*	·	44*
CCc1nnc(NC(=O)CSc2nccn2-c2ccc(OC)cc2)s1	·	·	-15%[46.1 µM]	·	·	·
COC(=O)c1c(N)sc(Cc2ccccc2)c1C	30%	?	7%[46.1 µM]	-9	-2%[46.1 µM]	6
CC(C)OC(=O)CSc1nnc2c(n1)[nH]c1ccc(F)cc12	5.9µM*	13µM*	?	-14	-10%	-2
N#C/C(=C\c1c(N2CCN(Cc3ccccc3)CC2)nc2ccccn2c1=O)S(=O)(=O)c1ccccc1	?	?	·	-2	·	1
CN(Cc1nc2c(s1)CCCC2)C(=O)CCc1nnc(-c2ccccc2)o1	30%	9.3µM*	25%	61*	15%[46.1 µM]	23*
CC(C)C(=O)Nc1nc(-c2ccccc2)ns1	445%	i	?	96*	?	48*
O=C(O)C1CC=CCC1C(=O)Nc1cccc(Cl)c1Cl (stereo not given)	?	81%	·	20	·	-3
COCc1c(C(=O)Nc2ccc(Cl)cc2F)oc2ccccc12	76%	68%	·	185*	·	29*
CCCCOc1ccc(CSc2n[nH]c(C)n2)cc1	?	6%	-24%	93*	?	33*
O=C(COC(=O)c1cc([N+](=O)[O-])ccc1N1CCOCC1)c1ccccc1	-19%	-3%	-15%[46.1 µM]	·	18%	·
Nc1c(C(=O)Nc2cccc(Cl)c2Cl)sc2nc(-c3cccnc3)ccc12	14%	27%	29%	9	?	0
Cc1cc(C)cc(NS(=O)(=O)c2ccc(NC(=S)NC(=O)c3ccc(Br)o3)cc2)c1	?	·	-22%	-2	16µM*	17
O=C(Nc1cccc(Cl)c1)N(CCN1CCOCC1)Cc1cccc(Cl)c1	?	38%	10%	14	-11%	3
C/C(=N/Nc1cc(-c2ccccc2)nc(-c2ccccc2)n1)c1ccc(O)cc1	?	?	-16%	31	?	23*
COc1ccc(C(=O)O/N=C(/c2ccccc2)c2ccncc2)cc1	184%	-29%	-21%	61*	1%	42*
CN(c1ccc(C(=O)NCCSC(C)(C)C)cc1)S(=O)(=O)c1ccccc1	?	-2%	23µM*	28	-17%	11*
COc1ccc(NC(=S)N2CCOCC2)c(OC)c1	4%	?	9%	9	-14%	-3
O=C(CCS(=O)(=O)c1ccc(Br)cc1)Nc1ccc(Cl)cc1F	-7%	4%	-7%	-25	-13%	-1
O=C(Nc1ccc(Nc2ccccc2)cc1)Nc1ccccc1Cl	102%	105%	·	97*	·	41*
Cc1cccc(C2NC(=O)c3c(sc(C)c3C)N2)c1O (stereo not given)	28%	2%	0%	15	7%	5
Cc1ccc2cc(C(c3nnnn3Cc3ccccc3)N3CCc4ccccc43)c(=O)[nH]c2c1 (stereo not given)	·	6.6µM*	?	-8	?	-4
O=C(Nc1cccc(Cl)c1)Nc1nccs1	43%	?	26%	98*	35%	69*
Cc1nnc(SCc2cccc3ccccc23)s1	62%	105%	?	71*	?	52*
SMILES	Pf growth 48h	Pf growth 96h	Lassa entry inh	Shiga inhibitor	Marburg entry inh	CHX counter
Cc1ccc(C)c(NC(=S)N(C)C)c1	14%	-1%	2%	1	0%[46.1 µM]	-2
Cc1csc2c(N3CCCCC3)ncnc12	36%	20%	·	44	·	30*
Cc1ccc(-c2nc3cccnc3s2)cc1NC(=O)C1c2ccccc2Oc2ccccc21	?	-20%	?	29	?	30*
CCN(C(=O)c1ccco1)c1nc(CC(=O)Nc2ccc(Cl)cc2)cs1	?	-11%	-25%	35	-27%	10
Cc1onc(-c2ccccc2)c1C(=O)N/N=C/c1cc(Br)c(Br)o1	?	13µM*	?	-4	?	-4
c1ccc(N2CCN(c3c4c(nc5ncnn35)CCC4)CC2)cc1	13%	?	-6%	18	?	-1
CC(C)(C)c1ccc(-c2nnc(SCC(=O)NC3CC3)o2)cc1	2.1µM*	1.3µM*	·	·	·	·
Cc1ccc(C(=O)/C=C/c2ccc3c(c2)OCO3)o1	48%	0%	-2%	52*	-10%	49*
CC(=Nc1cc(C(=O)c2ccccc2)ccc1N)C1=C(O)CC(C)(C)CC1=O	127%	15%	?	125*	?	29*
N#CC(C(=O)Nc1ccccc1)=C1Nc2ccccc2N1	41%	·	0%	75*	-3%	30
CCC(C)NC(=O)Cc1c(C)c2cc3c(cc2oc1=O)OC(C)(C)CC3 (stereo not given)	63%	94%	?	63*	?	40*
CCn1c(SCC(N)=O)nc2ccccc2c1=O	22%	·	?	-13	0%	-2
CC(C)(C)c1csc(NC(=O)CCc2ccccc2)n1	-21%	?	·	·	·	25*
Cn1c(=O)c2c(nc(NCc3ccc4c(c3)OCO4)n2Cc2ccccc2F)n(C)c1=O	?	6%	?	42	-9%	-10
O=S(=O)(c1cccc(-c2cn3ccccc3n2)c1)N1CCCCC1	6%	?	·	-2	·	-2
COc1ccccc1NC(=O)COC(=O)CC(C)(C)CC1=NS(=O)(=O)c2ccccc2N1	?	?	?	7	?	-2
O=C(COC(=O)c1cccnc1)Nc1cccc2ccccc12	21%	2%	3%	4	2%[46.1 µM]	-3
CN(C)c1ccc(/C=C2\C(=O)NC(=O)N(Cc3ccc(F)cc3)C2=O)cc1	3%	15%	0%[46.1 µM]	-6	4%[46.1 µM]	-3
COC(=O)c1ccccc1NC(=O)CSc1ccc(C)cc1	?	-3%	11%	17	-4%	-2
N=c1sccn1CC(=O)Nc1cc(Cl)ccc1[N+](=O)[O-]	?	?	6%	-2	-15%[46.1 µM]	-3
Cc1oc(-c2ccc(C(=O)NCc3ccccc3)cc2)nc1CS(=O)(=O)c1ccccc1	·	·	-2%[46.1 µM]	·	·	·
COc1ccc(OC)c(NC(=O)COc2coc(CN3CCCc4ccccc43)cc2=O)c1	10µM*	?	3%	·	?	·
COc1cc(OC)c(C#N)c(S(=O)(=O)Cc2ccccc2)c1	0%	1%	-2%	-11	16%	-5
CCOC(=O)C1(c2ccccc2)CCN(CCC(=O)Nc2cccc(Br)c2)CC1	?	?	13µM*	·	2.8µM*	·
CC(=O)c1c(C)[nH]c(C(=O)Nc2nc(-c3ccc(-c4ccccc4)cc3)cs2)c1C	8.3µM*	7.4µM*	?	64*	?	11
O=C(CCCc1cccs1)Nc1nc2c(s1)CCCC2	41%	60%	2%	30*	-11%[46.1 µM]	57*
COc1ccc(CN(CCCN2CCOCC2)C(=O)Nc2cccc(Cl)c2)cc1OC	?	12µM*	-13%	-7	?	-1
Cc1cc(C)c(NC(=O)Nc2csc3c2CCCC3)c(C)c1	·	·	·	·	-26%[46.1 µM]	·
